Sampled rows, rich in hits. Any-hit rate of the full collection: about 21%.
ELG1 repair inh: ELG1-dependent DNA repair inhibition | HEK293T ELG1-luciferase reporter, luminescence, 16 h; DNA damage induced by 5-fluorouridine | Potency, µM (titrated, usually from 46.1 µM), for the others: top-dose activity change, negative = inhibition, actives largely listed as inhibitors | hit rate 2.3% among 330,000 | AID 504467; further: potency means the concentration at half of the fitted maximal effect; nearly all actives have a fitted effect of over 55% in size
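Overnight (16 hr) co-exposure of 2,000 cells/well to 5-fluorouridine and compound at 37 °C preceded detection. Luciferase was quantified via ONE-Glo luminescence; loss of signal denotes inhibition.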
Gal4-VP16 FLuc: counter-screen for ROR gamma inhibitors: Gal4-VP16 reporter; Drosophila S2 Gal4-VP16 UAS-luciferase, luminescence, 20 h; Potency, µM (highest dose often 53.6 µM), for inactives: at the highest dose activity, negative = inhibition, usual class: inhibitors; hit rate 3.5% among 310,000;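 further: Gal4-VP16 expression switched on by copper sulfate through the metallothionein promoter; potency means the concentration at half of the fitted maximal effect; nearly all actives have a fitted effect of over 50% in size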
RORg inh: ROR gamma (mouse) transcription inhibition. Potency, µM (series often up to 53.6 µM), for inactives: at the highest dose activity change, negative = inhibition, usual class: inhibitors. Drosophila S2 Gal4-RORgamma UAS-luciferase reporter, 20 h. P51450. AID 2551. hit rate 5.4% among 310,000; further: potency means the concentration at half of the fitted maximal effect; nearly all actives have a fitted effect of over 60% in size
Target sequence (P51450 whole entry, looked up, the tested form may be a part): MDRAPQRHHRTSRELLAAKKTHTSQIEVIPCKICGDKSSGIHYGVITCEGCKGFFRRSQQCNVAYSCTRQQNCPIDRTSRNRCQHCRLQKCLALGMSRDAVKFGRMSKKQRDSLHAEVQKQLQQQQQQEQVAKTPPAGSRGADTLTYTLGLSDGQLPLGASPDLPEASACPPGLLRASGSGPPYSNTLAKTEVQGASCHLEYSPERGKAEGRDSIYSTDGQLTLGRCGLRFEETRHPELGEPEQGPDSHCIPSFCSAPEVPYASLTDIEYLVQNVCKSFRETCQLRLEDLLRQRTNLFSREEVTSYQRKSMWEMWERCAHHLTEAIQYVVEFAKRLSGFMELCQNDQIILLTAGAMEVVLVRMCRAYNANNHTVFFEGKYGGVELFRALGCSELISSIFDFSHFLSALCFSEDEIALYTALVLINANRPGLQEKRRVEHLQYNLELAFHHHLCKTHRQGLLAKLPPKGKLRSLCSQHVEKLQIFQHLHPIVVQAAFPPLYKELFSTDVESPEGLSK
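Compounds are pin-transferred onto Drosophila Schneider cells expressing a copper-inducible Gal4–ROR gamma transactivation domain fusion. After 1 hr, copper sulfate is added to 700 uM final; luciferase is read 20 hr later.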
DT40 TDP1 no CPT: qHTS for Inhibitors of human tyrosyl-DNA phosphodiesterase 1 (TDP1): qHTS in cells in absence of CPT | AID 686978, 2013 | hit rate 15% among 420,000 | Potency, µM (series often up to 46.2 µM), without a hit: at the top dose activity change, negative = growth inhibition, most hits filed as inhibitors | DT40 Tdp1-/- hTDP1 cells, no CPT, ATP luminescence, 48 h; further: potency means the concentration at half of the fitted maximal effect; nearly all actives have a fitted effect of over 55% in size
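Growth kinetics read by CellTiter-Glo luminescence after ≥48 hr at 37 °C. Cells: DT40 Tdp1-/- stably carrying human TDP1, 400 per well, compound exposure in the absence of CPT (DMSO vehicle).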
TDP1 cell CPT: DT40-hTDP1 cell growth loss with CPT | Potency, µM (highest dose often 46.2 µM), for inactives: at the top dose activity change, negative = growth inhibition, most hits filed as inhibitors | hit rate 12% among 420,000 | chicken DT40 Tdp1-/-;hTDP1 cells + 20 nM CPT, ATP luminescence, 48 h | AID 686979; further: potency means the concentration at half of the fitted maximal effect; nearly all actives have a fitted effect of over 55% in size
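Chicken DT40 Tdp1-/- cells stably complemented with human TDP1 were seeded at 400 cells/well in medium containing 20 nM camptothecin, exposed to pin-transferred compounds, and grown at 37 °C for at least 48 hr. Viability was read as ATP luminescence.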
IL1B secr inh: inflammasome signaling inhibition, IL-1 beta readout. AID 743279. activity change, % at 57.5 µM. hit rate 4.7% among 360,000. THP-1 LPS/ATP IL-1B secretion, AlphaLISA, 16 h; stronger effect = lower value; in the data active means activity change below about -50%; inconclusive means mostly about -30% to -49%
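Secreted IL-1B measured by AlphaLISA bead assay after 16 h compound exposure of THP-1 cells; compounds (final up to 57.5 uM) added 1 h before LPS (250 ng/mL) and ATP (1.25 mM) stimulation; lower signal means less secretion.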
Active calls of the source: *; ? = inconclusive; . = no result given; ! = repeats disagree; [ ] = remark or other dose. Unless noted, the call rests on the fitted dose curve; in most records, active means well fitted curve in the direction sought with a large enough effect; inconclusive means small, poorly fitted or top-dose-only effect, or another doubt; inactive means no such curve, though single readings can be large; an effect the other way counts as inactive or inconclusive. On the % scale 0 is the no-effect control and ±100 the full control effect.

SMILES	ELG1 repair inh	Gal4-VP16 FLuc	RORg inh	DT40 TDP1 no CPT	TDP1 cell CPT	IL1B secr inh
CNC(=O)c1[nH]cnc1C(=O)Nc1ccccn1	?	-15.3%	-27.7%	3.1%	22.1%	0.0
C/C(=C\C(=O)c1ccc(Br)cc1)NNC(=O)c1ccc(O)cc1	?	4.47µM*	5.01µM*	?	13µM*	69.5
COc1cccc(CNS(=O)(=O)c2cc(CN3C(=O)c4cccnc4C3=O)ccc2OC)c1	?	1.3%	1.4%	0.4%	-0.6%	0.1
Cc1nc(NC(=O)CCl)sc1C(=O)N(C)C	-16.5%	?	?	14.6µM*	13µM*	-80.8*
CCc1noc(C)c1C(=O)OCC(=O)c1ccc(NC(C)=O)cc1F	-1.2%	.	.	20.6µM*	?	26.0
O=C1C[C@H]2C=CCc3cccc(c32)CN1Cc1cccc(F)c1	.	.	.	10µM*	15.8µM*	.
O=C(Nc1ccc(N2CCN(C(=O)c3ccco3)CC2)cc1)c1cc(Br)ccc1Cl	11.6µM*	.	.	?	?	?
Cc1ccc(OCCn2cc(/C(N)=N/O)c3ccccc32)cc1C	-12.0%	-29.2%	-39.4%	?	-22.3%	0.0
CN1c2ccsc2C(O)=C(C(=O)Nc2ccccc2)S1(=O)=O	?	1.3%	13.5%	?	?	12.9
COc1cccc(-c2cn3nc(C)c(C)nc3n2)c1	?	-7.5%	-42.7%	?	?	-8.9
Cc1ccc(CNC(=O)C2c3ccccc3C(=O)N(C)C2c2c[nH]c3ccccc23)o1 (stereo unspecified)	.	0.7%	-19.8%	14.6µM*	20.6µM*	-4.7
Cc1ccc(S(=O)(=O)N2[C@@H](c3ccccc3F)C(C(=O)O)=CC[C@H]2c2ccc(Cl)c(Cl)c2)cc1	0.5%	.	.	?	-23.4%	31.6
Cc1ccc(C2=CC(C)(c3ccc(C)cc3)Nc3nc(C(F)(F)F)nn32)cc1 (stereo unspecified)	?	?	11.5%	?	?	-5.3
CC(C)c1ccc(NC(=O)c2ccc(CN3CC(=O)N4CCCCC4C3=O)cc2)cc1 (stereo unspecified)	.	.	.	16.4µM*	?	.
Cc1ccccc1OC1C(=O)N(CC2CCCO2)C1c1ccc2c(c1)OCO2 (stereo unspecified)	?	?	?	13µM*	14.6µM*	0.6
CCc1nc2c(OCCOc3ccc(F)cc3)cccn2c1N(C)C(=O)c1cccs1	.	.	.	10.3µM*	18.4µM*	-24.5
NNC(=O)c1nnsc1-c1csnn1	.	.	.	-3.8%	-23.0%	-7.6
COc1nnc(-c2ccc(N3CCCCC3)c(NC(=O)c3ccc(C)cc3)c2)c2ccccc12	.	.	.	-14.2%	-29.4%	.
Cn1ccsc1=NC(=O)c1ccc(OC(F)(F)F)cc1	?	2.5%	36.1%	-27.8%	7.6%	-13.7
O=C(c1cccc(Br)c1)N1CCCc2ccccc21	-16.8%	-0.9%	?	?	?	36.5
COc1cc(OC)c2c(-c3cccc(/C=C/c4ccc(F)cc4)c3)cc(=O)oc2c1	?	6.5%	0.9%	18.4µM*	20.6µM*	2.7
CCOC(=O)[C@]12CCCC=C1N(Cc1ccc(Cl)cc1Cl)C(=O)[C@H](CC(=O)NCCc1ccccc1OC)C2	.	.	.	23.1µM*	?	0.0
COc1cc(CNC[C@H]2O[C@@H](n3cnc(C(N)=O)n3)[C@H](O)[C@@H]2O)ccc1OCc1cccc(Cl)c1	.	.	.	-2.9%	-22.8%	-29.0
Cc1c(C)n(-c2ccc(Cl)cc2)c2ncnc(N)c12	?	-14.9%	10.0%	?	?	-17.1
O=C(c1cccc(S(=O)(=O)N2CCc3ccccc3C2)c1)N1CCN(c2ccc(O)cc2)CC1	?	3.4%	24.0%	11.6µM*	14.6µM*	-10.6
SMILES	ELG1 repair inh	Gal4-VP16 FLuc	RORg inh	DT40 TDP1 no CPT	TDP1 cell CPT	IL1B secr inh
COc1cc(NS(=O)(=O)c2ccc3[nH]c4c(c3c2)CCCC4)cc(OC)c1OC	.	.	.	0.581µM*	0.92µM*	.
CN(C)S(=O)(=O)c1ccc2c(c1)nnn2CCNC(=O)Nc1ccc(Br)cc1	.	.	.	-11.6%	0.0%	.
CC(=O)N(O)C/C=C/c1cccc(Oc2ccccc2)c1	.	2.7%	?	.	.	.
CCn1c(-c2ccccc2Cl)nn(CC(=O)Nc2ccccc2C)c1=S	-16.5%	-3.3%	39.8%	3.2%	1.6%	2.7
COc1ccc(-c2cc3c(=O)n(CC(=O)Nc4cc(F)ccc4F)ccn3n2)cc1OC	.	.	.	-15.7%	-8.8%	.
CCN(CC)CCn1c2ccccc2c2nc3ccccc3nc21	?	-2.3%	-9.2%	23.1µM*	?	-97.1*
Cc1nc(NC(=O)CSc2nnc(-c3ccccc3)c(-c3ccccc3)n2)c(Cl)cc1Cl	?	12.6%	8.4%[10 µM]	25.9µM*	23.1µM*	4.7
S=C(NCCc1ccccc1)Nc1nccs1	1.6%	.	.	14.6µM*	?	16.6
COc1ccc2[nH]c(C(=O)NCCCN3CCCC3=O)c(C)c2c1	?	16.1%	33.0%	-11.9%	7.7%	12.6
COc1ccc(C(=O)Nc2ccc3oc(Cc4ccc(Cl)cc4)nc3c2)cc1OC	20.6µM*	3.6%	7.5%	?	?	6.9
COc1ccc(C2=C(Nc3ccccc3)c3ccccc3C2=O)cc1	?	-13.4%	-22.3%	?	-11.7%	15.5
COc1cccc(/C=N/NC(=O)CNC(=O)COc2ccccc2)c1O	?	1µM*	0.282µM*	7.31µM*	6.51µM*	180.4
CC(SC1=NCCS1)C(=O)Nc1nnc(-c2ccc(Br)cc2)s1 (stereo unspecified)	?	10µM*	8.91µM*	?	?	-19.6
Cc1cc(N2CCCC2=O)ccc1S(=O)(=O)Nc1c(C)nn(C)c1C	?	-24.2%	?	9.2µM*	?	33.8
O=C(CSc1nnc(-c2ccco2)c(-c2ccco2)n1)Nc1ccccc1	-1.6%	5.3%	15.2%	?	?	-57.5*
CSc1nc(-c2ccccc2)nc(N2CCCC2)c1C(C)=O	.	0.3%	-7.2%	-14.1%	-1.5%	-6.7
O=C1CC(/C=C/c2cccnc2)=Nc2ccccc2N1	?	13.0%	-20.6%	16.4µM*	13µM*	-92.8*
Cc1ccc(/C=N/n2c(-c3ccncc3)n[nH]c2=S)cc1	?	12.6µM*	8.91µM*	-23.8%	-19.2%	11.2
COc1ccc(O[C@H]2C=C[C@@H](c3ccccc3)O[C@H]2COC(=O)CC/C(C)=N\OC[C@@H](O)[C@H]2O[C@H]3OC(C)(C)O[C@H]3[C@@H]2O)cc1	.	0.5%[10 µM]	-5.4%[10 µM]	.	.	.
FC(F)(F)c1ccccc1-c1nc(N2CCNCC2)c2ccccc2n1	.	8.8%	-6.8%	-13.5%	?	.
Cc1noc(C)c1CN1C(=O)NC(Cc2ccccc2)(Cc2ccccc2)C1=O	6.8%	-0.8%	11.2µM*	?	?	0.0
CCOc1ccc(NS(=O)(=O)c2ccc3c4c(cccc24)C(=O)N3)cc1	.	.	.	?	16.4µM*	.

Compound activity: PubChem BioAssay, National Center for Advancing Translational Sciences (NCATS)
